The target of assay [1] is rat Peripheral-type Benzodiazepine Receptor (PBR), Tspo (gene 24230) (UniProt P16257). As to the kind of experiment: NVS_MP_rPBR: NovaScreen (NVS) Membrane Protein Assay for rat Peripheral-type Benzodiazepine Receptor (PBR) (AID 2283335; active means hit-call score of the fitted dose curve at least 0.9, where 1 is the maximum). The method, boiled down:
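Radioligand displacement, rat kidney membrane prep, 1 h exposure, filter-based scintillation read; DMSO baseline, loss-of-signal scored. Primary screen at 25 uM in duplicate, actives followed up in concentration series.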

Assay [2] deals with Estrogen receptor (Homo sapiens) (UniProt P03372). The assay can be described thus: OT_ER_ERaERa_1440: Odyssey Thera (OT) 24-hour HEK293T Protein-Complementation Assay for Estrogen Receptor-alpha/-alpha Homodimer (AID 2283349; active means hit-call score of the fitted dose curve at least 0.9, where 1 is the maximum;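 further: hits raise fluorescence above DMSO for agonists and antagonists alike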). The method in brief:
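Protein-fragment complementation between two human ERα ligand-binding domains (aa 310-547) in stably transfected HEK293T cells was monitored after 24 h treatment, using fluorescence intensity relative to vehicle controls.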

For assay [3] the target is unchanged. As to the kind of experiment: OT_ER_ERaERa_0480: Odyssey Thera (OT) 8-hour HEK293T Protein-Complementation Assay for Estrogen Receptor-alpha/-alpha Homodimer (AID 2283351; active means hit-call score of the fitted dose curve at least 0.9, where 1 is the maximum;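 further: rise in fluorescence from reassembled reporter fragments on ERα LBD homodimer in nucleus or whole cell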). The method in brief:
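HEK293T cells stably expressing the human ERα ligand-binding domain (aa 310-547) as a homodimer PCA were dosed with compound for 8 h. Gain of fluorescence intensity versus DMSO vehicle was read by laser scanning cytometry.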

For assay [4] the target is unchanged. As to the kind of experiment: OT_ERa_GFPERaERE_0480: Odyssey Thera (OT) 8-hour HeLa Transcription Induction Assay for Estrogen Receptor (AID 2283381). The method, boiled down: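 HeLa cells dosed with compound and imaged by fluorescence microscopy at 8 h; GFP induction from an ERE reporter quantified by high-content image analysis and fitted as gain of signal against DMSO baseline.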

The target is the same in assay [5]. As to the kind of experiment: OT_ERa_GFPERaERE_0120: Odyssey Thera (OT) 2-hour HeLa Transcription Induction Assay for Estrogen Receptor (AID 2283382; active means hit-call score of the fitted dose curve at least 0.9, where 1 is the maximum). The method, boiled down:
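HeLa cells were dosed with test chemical and read 2 hours later for GFP-ERα/ERE-linked fluorescent protein induction by fluorescence microscopy. Gain-of-signal was fitted relative to DMSO baseline, quantified by high content image analysis.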

The target in assay [6] is sheep Cyclooxygenase-1 (Cox1), PTGS1 (gene 443551) (UniProt P05979). The assay can be described thus: NVS_ENZ_oCOX1: NovaScreen (NVS) Enzymatic Assay for sheep Cyclooxygenase-1 (Cox1) (AID 2283239; active means hit-call score of the fitted dose curve at least 0.9, where 1 is the maximum;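 further: actives reduce cyclooxygenase activity so potencies are for inhibitors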). The method in brief: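 Cell-free colorimetric assay of enzyme activity in a native extract of ovine seminal vesicles. Absorbance was read 0.66 hour after compound addition. Loss of signal relative to the DMSO negative control was scored, with actives from the 25 uM duplicate primary screen retested in concentration series.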

Assay [7] addresses human CYP2D6, CYP2D6 (gene 1565) (UniProt P10635). As to the kind of experiment: NVS_ADME_hCYP2D6: NovaScreen (NVS) CYP450-related Enzyme Activity (ADME) Assay for human CYP2D6 (AID 2283107; active means hit-call score of the fitted dose curve at least 0.9, where 1 is the maximum). The method in brief: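 Cell-free assay using recombinant enzyme expressed in insect cells, with fluorescence-intensity readout of enzyme activity 1 hour after chemical dosing. Loss of signal versus acetonitrile negative control indicates inhibition. Primary screen ran in duplicate at 10 uM; actives were retested in concentration series.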

Assay [8] deals with Muscarinic acetylcholine receptor M2 (Homo sapiens) (UniProt P08172). The assay can be described thus: NVS_GPCR_hM2: NovaScreen (NVS) G Protein-Coupled Receptor Assay for human Muscarinic, M2 Receptor (AID 2283273; active means hit-call score of the fitted dose curve at least 0.9, where 1 is the maximum). The method in brief:
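CHO membrane prep, radioligand + test compound, 1 h; filtration, scintillation count. Screen 25 uM duplicate → conc. series for actives. Readout: decrease in binding vs DMSO control.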

The nature of assay [9]: CCTE_Shafer_MEA_dev_firing_rate_mean: CCTE's Neural Network Formation Assay for Mean Firing Rate, Shafer Lab (AID 2284031). The method, boiled down:
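Primary rat cortical neurons on 48-well, 16-electrode MEAs (PEI-coated, laminin at plating), exposed from day 0 with compound renewed at DIV 5 and 9. Spikes recorded DIV 5, 7, 9, 12; well-mean firing rate collapsed to trapezoidal AUC, loss-of-signal vs DMSO.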

Assay [10] can be described thus: CCTE_Shafer_MEA_dev_per_burst_spike_percent: CCTE's Neural Network Formation Assay for Percent of Spikes in a Burst, Shafer Lab (AID 2284032). The method, boiled down:
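Rat primary cortical neurons on 16-electrode MEA wells, dosed from plating day 0 for 12 days with renewal on DIV 5 and 9; spikes-in-bursts percentage averaged over bursting electrodes, collapsed as AUC across days 5, 7, 9, 12; loss direction versus DMSO.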

Assay [11] in a line: CCTE_Shafer_MEA_dev_active_electrodes_number: CCTE's Neural Network Formation Assay for Number of Active Electrodes, Shafer Lab (AID 2284040; active means hit-call score of the fitted dose curve at least 0.9, where 1 is the maximum). The method, boiled down:
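Rat cortical primary cultures, 1.5 x 10^5 cells/well, PEI-coated MEA, laminin drop. Continuous exposure DIV 0–12; full media/compound change DIV 5, 9. Readout: electrodes with mean firing ≥5 spikes/min; AUC across days; loss vs DMSO.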

Assay [12] can be described thus: CCTE_Shafer_MEA_dev_burst_rate: CCTE's Neural Network Formation Assay for Burst Rate, Shafer Lab (AID 2284042). The method in brief:
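Rat primary cortical cultures on PEI/laminin MEA; compound from plating, re-dosed at DIV 5, 9 media change. Single-electrode bursts/recording length, well mean of active electrodes; AUC over DIV 5–12 recordings; loss-of-signal vs DMSO.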

Assay [13] in a line: CCTE_Shafer_MEA_dev_per_burst_interspike_interval: CCTE's Neural Network Formation Assay for Burst Interspike Interval, Shafer Lab (AID 2284044).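 Further: mean spike spacing inside bursts as AUC over recordings on days 5 7 9 12.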 The method, boiled down: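 Rat cortical primary cultures, 16 electrodes/well; compound from plating, renewed with full media change DIV 5 and 9. Spikes via adaptive detector; per-burst ISI well-mean over active bursting electrodes; AUC of DIV 5/7/9/12 recordings; loss-direction fit vs DMSO.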

Assay [14] can be described thus: CCTE_Shafer_MEA_dev_burst_duration_mean: CCTE's Neural Network Formation Assay for Mean Burst Duration, Shafer Lab (AID 2284045).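 On AC50: curve fitted for loss meaning shorter burst duration than DMSO.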 The method, boiled down: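 Read-out: average first-to-last-spike interval within single-electrode bursts, averaged over bursting electrodes per well, then summarised as area under the curve across days 5, 7, 9 and 12. Developing rat cortical networks were exposed from day 0.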

Assay [15] in a line: CCTE_Shafer_MEA_dev_interburst_interval_mean: CCTE's Neural Network Formation Assay for Mean Interburst Interval, Shafer Lab (AID 2284046).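 Further: well-mean interburst interval of bursting electrodes as AUC over four recording days; curve fitted for decrease in interburst interval relative to DMSO.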 The method, boiled down: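 Rat cortical neurons, 1.5 x 10^5 cells/well, 48-well MEA; compound from day 0 through DIV 12, media and treatment renewed DIV 5/9. Recordings DIV 5, 7, 9, 12; well-mean interburst interval → trapezoidal AUC, loss direction vs DMSO.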

Assay [16] in a line: CCTE_Shafer_MEA_dev_inter_network_spike_interval_mean: CCTE's Neural Network Formation Assay for Mean Inter-network Spike Interval, Shafer Lab (AID 2284047). The method in brief:
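Primary rat cortical neurons on PEI-coated 48-well MEAs (16 electrodes/well) were exposed from plating day 0 to DIV 12, with dosing renewed at DIV 5 and 9. Recordings at DIV 5, 7, 9, 12 were collapsed by trapezoidal AUC, loss-of-signal fit vs DMSO.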

Assay [17] in a line: CCTE_Shafer_MEA_dev_network_spike_number: CCTE's Neural Network Formation Assay for Number of Network Spikes, Shafer Lab (AID 2284048).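 Further: synchronized bursts across electrodes counted on days 5 7 9 12 and integrated as AUC.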 The method in brief: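 Developing networks of primary rat cortical neurons are treated over 12 days starting at plating, with media and compound fully replaced on DIV 5 and 9. Network spike counts from four recording days are integrated as trapezoidal AUC.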

Assay [18] in a line: CCTE_Shafer_MEA_dev_network_spike_peak: CCTE's Neural Network Formation Assay for Mean Number of Electrodes in Network Spike, Shafer Lab (AID 2284049). The method in brief: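 Rat cortical primary culture, 1.5 x 10^5 cells/well, 48-well MEA (16 electrodes/well). Dosing day 0 through DIV 12, full media/compound exchange DIV 5, 9. AxIS adaptive spike detection; AUC over days 5/7/9/12; loss-of-signal vs DMSO.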

Assay [19] can be described thus: CCTE_Shafer_MEA_dev_spike_duration_mean: CCTE's Neural Network Formation Assay for Mean Spike Duration, Shafer Lab (AID 2284051).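 Further: mean network spike duration pooled as area under curve over DIV 5 to 12 recordings.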 The method in brief: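 Rat cortical primary cultures, 48-well MEA (16 electrodes/well); compound from plating, renewed DIV 5, 9. Network spike duration (AxIS adaptive detector) recorded DIV 5/7/9/12, combined as trapezoidal AUC; loss direction vs DMSO.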

A short description of assay [20]: CCTE_Shafer_MEA_dev_network_spike_duration_std: CCTE's Neural Network Formation Assay for Standard Deviation of Network Spike Duration, Shafer Lab (AID 2284052).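 Further: hits are decreases in network spike duration SD versus DMSO vehicle.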 The method, boiled down:
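Rat cortical cultures, 1.5 x 10^5 cells/well, exposed continuously from plating to DIV 12 with media/compound renewal at DIV 5, 9. Spontaneous activity recorded DIV 5/7/9/12, AxIS adaptive spike detector; AUC across days; negative direction vs DMSO.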

Records with an inconclusive call do not appear. Calls of active or inactive are those of the source. How the source made its calls, unless noted: active means hit-call score of the fitted dose curve at least 0.9, where 1 is the maximum; inactive means score below 0.9.

For orientation: AC50 means the concentration giving half of the maximal activity seen.

Estrogen receptor (Homo sapiens), sequence (P03372 whole entry, looked up, the tested form may be a part): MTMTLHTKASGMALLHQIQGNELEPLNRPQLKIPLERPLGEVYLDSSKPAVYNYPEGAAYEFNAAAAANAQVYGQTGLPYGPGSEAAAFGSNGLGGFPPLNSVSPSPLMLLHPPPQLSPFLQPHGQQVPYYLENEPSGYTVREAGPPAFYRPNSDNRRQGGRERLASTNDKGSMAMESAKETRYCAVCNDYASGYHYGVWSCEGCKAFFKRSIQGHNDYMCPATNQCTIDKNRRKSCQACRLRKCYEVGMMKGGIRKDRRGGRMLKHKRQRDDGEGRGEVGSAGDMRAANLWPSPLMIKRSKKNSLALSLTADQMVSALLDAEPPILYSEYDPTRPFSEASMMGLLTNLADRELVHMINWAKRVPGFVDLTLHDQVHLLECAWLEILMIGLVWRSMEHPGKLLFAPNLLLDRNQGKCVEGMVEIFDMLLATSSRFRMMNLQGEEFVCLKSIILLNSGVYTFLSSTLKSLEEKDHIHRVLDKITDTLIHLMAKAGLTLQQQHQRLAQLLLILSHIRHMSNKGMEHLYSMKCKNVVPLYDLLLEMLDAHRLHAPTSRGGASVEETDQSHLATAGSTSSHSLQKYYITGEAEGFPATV
sheep Cyclooxygenase-1 (Cox1), PTGS1 (gene 443551), sequence (P05979 whole entry, looked up): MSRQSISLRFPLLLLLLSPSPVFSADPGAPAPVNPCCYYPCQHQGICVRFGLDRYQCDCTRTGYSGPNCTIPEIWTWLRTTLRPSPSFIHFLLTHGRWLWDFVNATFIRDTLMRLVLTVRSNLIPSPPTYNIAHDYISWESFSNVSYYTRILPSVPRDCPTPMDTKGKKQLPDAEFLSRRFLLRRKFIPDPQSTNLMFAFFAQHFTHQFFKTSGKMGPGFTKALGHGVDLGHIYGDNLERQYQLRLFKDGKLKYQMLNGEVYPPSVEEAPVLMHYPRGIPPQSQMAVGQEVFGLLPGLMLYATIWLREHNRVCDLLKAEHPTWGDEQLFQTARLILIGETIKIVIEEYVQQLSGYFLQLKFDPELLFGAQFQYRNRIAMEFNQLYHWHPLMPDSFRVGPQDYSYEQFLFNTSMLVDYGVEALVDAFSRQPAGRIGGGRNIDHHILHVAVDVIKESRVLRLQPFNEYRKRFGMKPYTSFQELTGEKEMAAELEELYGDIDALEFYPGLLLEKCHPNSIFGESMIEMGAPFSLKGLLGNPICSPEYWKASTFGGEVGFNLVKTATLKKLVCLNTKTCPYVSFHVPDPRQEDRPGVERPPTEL
rat Peripheral-type Benzodiazepine Receptor (PBR), Tspo (gene 24230), sequence (P16257 whole entry, looked up): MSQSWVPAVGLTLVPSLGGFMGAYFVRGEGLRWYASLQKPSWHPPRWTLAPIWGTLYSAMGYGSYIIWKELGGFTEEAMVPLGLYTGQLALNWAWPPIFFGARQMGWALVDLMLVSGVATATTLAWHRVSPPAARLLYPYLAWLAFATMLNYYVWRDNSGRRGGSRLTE
Muscarinic acetylcholine receptor M2 (Homo sapiens), sequence (P08172 whole entry, looked up): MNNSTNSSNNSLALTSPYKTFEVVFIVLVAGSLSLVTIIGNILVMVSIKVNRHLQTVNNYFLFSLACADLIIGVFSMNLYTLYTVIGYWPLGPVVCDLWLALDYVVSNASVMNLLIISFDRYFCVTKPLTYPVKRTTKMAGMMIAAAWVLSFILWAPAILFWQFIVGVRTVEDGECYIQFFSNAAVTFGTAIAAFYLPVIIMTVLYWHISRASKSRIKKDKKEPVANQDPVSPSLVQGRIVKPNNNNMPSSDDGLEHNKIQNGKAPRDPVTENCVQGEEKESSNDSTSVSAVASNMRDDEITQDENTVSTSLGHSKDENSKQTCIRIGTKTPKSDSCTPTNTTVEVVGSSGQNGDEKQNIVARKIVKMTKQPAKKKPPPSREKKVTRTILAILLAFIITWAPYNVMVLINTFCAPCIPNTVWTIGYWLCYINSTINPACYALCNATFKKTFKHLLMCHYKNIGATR
human CYP2D6, CYP2D6 (gene 1565), sequence (P10635 whole entry, looked up): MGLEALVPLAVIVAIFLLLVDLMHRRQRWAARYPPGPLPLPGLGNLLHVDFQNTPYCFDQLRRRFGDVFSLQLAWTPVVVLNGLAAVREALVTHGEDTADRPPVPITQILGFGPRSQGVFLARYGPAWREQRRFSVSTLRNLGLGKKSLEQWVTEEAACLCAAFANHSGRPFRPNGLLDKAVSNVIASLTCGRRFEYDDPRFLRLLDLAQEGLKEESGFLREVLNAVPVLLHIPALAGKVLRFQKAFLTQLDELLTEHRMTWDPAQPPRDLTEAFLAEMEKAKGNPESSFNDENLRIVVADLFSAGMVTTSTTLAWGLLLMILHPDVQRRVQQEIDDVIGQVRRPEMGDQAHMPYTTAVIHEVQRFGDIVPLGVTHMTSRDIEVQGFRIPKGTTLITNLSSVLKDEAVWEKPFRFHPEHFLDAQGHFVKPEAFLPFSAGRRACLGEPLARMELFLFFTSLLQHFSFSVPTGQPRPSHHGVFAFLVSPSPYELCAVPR

Regarding `CN(C)c1ccc(C(c2ccccc2)c2ccc(N(C)C)cc2)cc1`, the half-maximal activity concentration (AC50) in assay [1] was 25 µM (active).

For `CCCCCCC1CCC(=O)O1` (stereo not given), the result in assay [2], in assay [3], in assay [4] and in assay [5] was inactive.

Regarding `COC(=O)c1ccccc1`, the outcome in [6] was inactive.

For `CN(C)CCC(c1ccc(Cl)cc1)c1ccccn1` (stereo not given), the AC50 was 5 µM (active) in assay [7] and 10.3 µM (active) in assay [8]. The compound was called inactive in [9], in assay [10], in [11], in assay [12], in [13] and in assay [14]. In addition, the compound was called inactive in [15], in [16], in assay [17], in [18], in assay [19] and in assay [20].

For `C=C1CC[C@H]2C[C@@H]1C2(C)C`, the compound was called inactive in assay [2], in assay [3], in assay [4] and in assay [5].

As to `O=C(O)c1ccccc1C(=O)O`, the result in assay [2], in assay [3], in assay [4] and in assay [5] was inactive.

Turning to `CC(C)CC(=O)O`, in assay [6], the AC50 was 25 µM (active).

Turning to `Clc1ccccn1`, in assay [8], the compound was classed as inactive.

For `CC[N+](CC)(CC(=O)Nc1c(C)cccc1C)Cc1ccccc1` (tested in a mixture with another compound), the AC50 in [1] is 3.68 µM (active).

As to `Sc1nc2ccccc2s1`, the AC50 in assay [7] is 3 µM (active).

Turning to `CCCCCCCCCCCCCCCCCC[N+](C)(C)C`, the AC50 in assay [7] is 0.826 µM (active); in [8], 1.06 µM (active).

Regarding `O=C(C(=O)c1ccccc1)c1ccccc1`, the half-maximal activity concentration (AC50) in [1] was 1.86 µM (active).

Take `NC(N)=Nc1nc(CSCCC(N)=NS(N)(=O)=O)cs1`: the call in assay [9], in assay [10], in [11], in assay [12], in assay [13] and in assay [14] was inactive. In addition, the call in assay [15], in [16], in [17], in assay [18], in [19] and in assay [20] was inactive.

Regarding `CC1(C)S[C@@H]2[C@H](NC(=O)[C@H](N)c3ccccc3)C(=O)N2[C@H]1C(=O)O`, the compound was classed as inactive in [9], in [10], in [11], in [12], in assay [13] and in [15]. Moreover, the result in [16], in assay [17], in assay [18], in [19] and in [20] was inactive. The AC50 in [14] was 22.6 µM (active).

Consider `N#CCN(CC#N)CCN(CC#N)CC#N`, for which, in assay [6], the result was inactive.

Values taken from PubChem BioAssay (EPA / NIEHS).
